# HT1080NT lethal – qHTS for induction of synthetic lethality in tumor cells producing 2HG: qHTS for the HT-1080-NT fibrosarcoma cell line | HT-1080-NT fibrosarcoma viability, CellTiter-Glo ATP luminescence, 48 h | Potency, µM (highest dose often 46.1 µM), actives largely listed as cytotoxic | 360,000 compounds, 1.6% hits;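 also: NT is the 2HG producing partner of a matched IDH1 knockdown line; nearly all actives have a fitted effect of over 55% in size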
#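 Compounds were tested in concentration-response format on HT-1080-NT cells for 48 hours at 37 degrees C. Cell viability came from CellTiter-Glo luminescence; curves were classified by r2, response magnitude and activity.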
# DT40 TDP1 no CPT – qHTS for Inhibitors of human tyrosyl-DNA phosphodiesterase 1 (TDP1): qHTS in cells in absence of CPT; DT40 Tdp1-/- hTDP1 cells, no CPT, ATP luminescence, 48 h; Potency, µM (highest dose often 46.2 µM), most hits filed as inhibitors; 420,000 compounds, 15% hits; AID 686978, 2013; also: nearly all actives have a fitted effect of over 55% in size
#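 DT40 Tdp1-/-;hTDP1 cells, no CPT (DMSO vehicle only), 400 cells/well; compounds pin-transferred; ≥48 hr, 37 °C; CellTiter-Glo 30 min RT dark, luminescence read.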
# ELG1 repair inh – qHTS screen for small molecules that inhibit ELG1-dependent DNA repair in human embryonic kidney (HEK293T) cells expressing luciferase-tagged ELG1. Potency, µM (highest dose often 46.1 µM), hits mostly inhibitors. HEK293T ELG1-luciferase reporter, luminescence, 16 h; DNA damage induced by 5-fluorouridine. AID 504467, 2011. 330,000 compounds, 2.3% hits; also: nearly all actives have a fitted effect of over 55% in size
#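 In this reporter screen, reduction of luminescence relative to DMSO vehicle indicated activity. Compounds and 5-fluorouridine were added together to 2,000 cells per well, incubated for 16 hr at 37 °C, then developed with ONE-Glo.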
# IL-1B inflam inh – qHTS for Inhibitors of Inflammasome Signaling: IL-1-beta AlphaLISA Primary Screen. 360,000 compounds, 4.7% hits. activity change, % at 57.5 µM. THP-1 LPS/ATP IL-1B secretion, AlphaLISA, 16 h; hits give low values. AID 743279, 2014; in the data active = activity change below about -50%; inconclusive = mostly about -30% to -49%
#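 THP-1 cells pretreated 1 hr with compounds (up to 57.5 uM final), then stimulated with LPS (250 ng/mL final) plus ATP (1.25 mM final); secreted IL-1B measured by AlphaLISA after 16 hr, decreased signal indicating inhibition.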
# HT1080 IDH1KD tx – qHTS for induction of synthetic lethality in tumor cells producing 2HG: qHTS for the HT-1080-IDH1KD cell line | HT-1080 IDH1 knockdown viability, ATP luminescence, 48 h | Potency, µM (series often up to 46.1 µM), usual class: cytotoxic | 360,000 compounds, 2% hits | AID 686971, 2013
#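 % activity derives from luminescence (CellTiter-Glo), normalised to DMSO and no-cell wells. HT-1080-IDH1KD cells, 750/well, had 48 h compound exposure at 37 °C.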
# DT40 TDP1 CPT – qHTS for Inhibitors of human tyrosyl-DNA phosphodiesterase 1 (TDP1): qHTS in cells in presence of CPT | chicken DT40 Tdp1-/-;hTDP1 cells + 20 nM CPT, ATP luminescence, 48 h | Potency, µM (highest dose often 46.2 µM), most hits filed as inhibitors | 420,000 compounds, 12% hits | AID 686979, 2013; also: nearly all actives have a fitted effect of over 55% in size
#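 Cell growth measured by CellTiter-Glo luminescence after a minimum 48 h, 37 C compound exposure with 20 nM CPT in Tdp1-knockout DT40 cells stably expressing hTDP1, seeded 400/well; qHTS titration format.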
# Numbers stand for hits; n = inactive; u = inconclusive; x = no result given; [ ] = remark or other dose. Shown are actives, neighbours in structure and some others; about 19% of the full set was active somewhere. Unless noted, calls follow the shape of the dose curve; as a rule, active = well fitted curve in the direction sought with a large enough effect; inconclusive = small, poorly fitted or top-dose-only effect, or another doubt; inactive = no such curve, though single readings can be large; an effect the other way counts as inactive or inconclusive.
SMILES,HT1080NT lethal,DT40 TDP1 no CPT,ELG1 repair inh,IL-1B inflam inh,HT1080 IDH1KD tx,DT40 TDP1 CPT
CCOC(=O)CN(c1ccccc1C)S(=O)(=O)c1ccc(Cl)cc1,n,n,n,n,n,n
O=C1CCNc2c(Cl)cccc21,n,n,n,n,n,n
Cc1c(C(=O)OCC2CCCCC2)[nH]c2c1C(=O)CC(c1ccc(Cl)cc1)C2 (stereo not drawn),x,n,x,x,x,n
COCCNC(=O)C1CC(c2cccc(OC)c2)=NO1 (stereo not drawn),n,u,n,n,n,n
CCOC(=O)C1(C)CCN1C(=O)c1ccc(-c2ccccc2)cc1 (stereo not drawn),n,14.6µM,x,n,n,n
Cc1noc(C)c1C(=O)N1CCC2(CCN(Cc3ccc(C#N)cc3)CC2)CC1,x,u,x,x,x,n
CCc1nn2c(=O)cc(COC(=O)c3cccc(NC(=O)CCc4ccccc4)c3)nc2s1,x,6.51µM,x,x,x,u
O=C(COC(=O)CC1CCCC1)Nc1ccc(Cl)cn1,n,n,n,n,n,n
Cc1c(Cl)cccc1NC(=S)N1CCCN(Cc2ccc(F)cc2)C1,n,u,n,-88.1,u,u
CCc1ccc(/C=N/NC(=O)c2nnn(-c3nonc3N)c2CN2CCOCC2)cc1,n,u,n,n,n,n
Cc1ccccc1C(=O)NCc1ccc2c(c1)CCN2C(=O)c1ccccc1,x,10µM,x,x,x,13µM
Cc1ccccc1OCC(=O)N(Cc1nnc(-c2ccc(Cl)cc2)o1)C(C)C,n,15µM,n,n,n,u
CCN1C(=O)[C@H]2[C@@H](c3ccc(-c4ccc(F)cc4)c(OC)c3)N3CCC[C@@]3(C(=O)OC)[C@H]2C1=O,n,8.2µM,n,n,n,8.2µM
CCNC(=O)C1(C)CCCN(C(=O)C2(c3ccc(Cl)cc3)CCCC2)C1 (stereo not drawn),n,u,x,n,n,u
COC(=O)/C=C/c1cccc([C@H]2[C@@H]3C=CC[C@@H](C)[C@@H]3C(=O)N2Cc2ccccc2)c1,n,16µM,n,n,n,23µM
CCOC(=O)c1c(N2C(=O)CC(Sc3ccccc3C(=O)O)C2=O)sc(C)c1C (stereo not drawn),n,u,n,n,n,23µM
C=CCCN([C@@H](C)C(=O)OC)S(=O)(=O)c1ccccc1Br,n,u,n,n,n,n
Cc1cc(NC(=O)CS(=O)(=O)c2cn(Cc3cccc(Cl)c3)c3ccccc23)no1,u,20.6µM,x,n,u,25.9µM
COC(=O)c1ccc2nc(-c3ccc(C)cc3)c(Cc3ccccc3OC)n2c1,n,u,x,n,n,u
COc1cccc(NC(=O)c2cn(C)c(=O)c3cc(OC)c(OC)cc23)c1,n,15µM,n,n,n,8.2µM
O=S(=O)(c1nccs1)N1CCN(c2nc(-c3cccs3)nc3ccccc23)CC1,n,11µM,x,x,n,u
Cc1cccc2c1cnn2C(=O)CCC(=O)NCc1ccc(F)cc1,n,n,n,n,n,n
COc1ccccc1CNC(=O)c1nccnc1CO,n,n,n,n,n,n
CN(C)S(=O)(=O)c1cccc(NC(=O)c2cnccn2)c1,x,x,n,x,x,x
COc1ccc(-c2nn3c(-c4ccccc4)nnc3s2)cc1,n,u,n,-55,n,u
SMILES,HT1080NT lethal,DT40 TDP1 no CPT,ELG1 repair inh,IL-1B inflam inh,HT1080 IDH1KD tx,DT40 TDP1 CPT
Cc1ccc(-n2c(C)cc(C=C3C(=O)N(C)C(=O)N(C)C3=O)c2C)cc1,n,n,x,n,n,n
CCc1ccc(CNC(=O)CN2C(=O)c3cccnc3Oc3ccc(Cl)cc32)cc1,x,16µM,x,x,x,u
O=C(O)/C=C/c1ccc(S(=O)(=O)Nc2ccccc2C(=O)Nc2ccc(F)cc2)cc1,n,n,n,n,n,n
CCOC(=O)[C@]12CCCC=C1N(Cc1ccco1)C(=O)[C@H](CC(=O)NCC13CC4CC(CC(C4)C1)C3)C2,u,u,x,-55.4,u,25.9µM
COC(=O)[C@@]12C[C@@H](CC(=O)NCc3ccc(OC)c(OC)c3)C(=O)N(Cc3ccco3)C1=CCC(C)(C)C2,n,u,x,n,n,u
Clc1cccc(Cl)c1/C=C/c1nc2ccccc2[nH]1,u,16µM,u,n,u,u
CC(C)C[C@H](N)c1cn([C@@H](CCCCN)C(=O)N2CCNCC2)nn1,1.6µM,6.5µM,n,u,1.2µM,8.2µM
Cc1nc2sc(-c3ccccc3)nn2c(=O)c1Br,n,u,u,n,n,23µM
O=C(Nc1ccc2c(c1)CCC2)c1cccs1,n,n,u,-63.4,n,n
CCCOc1ccc(N2C(=O)CC(N3CCN(c4ccc([N+](=O)[O-])cc4)CC3)C2=O)cc1 (stereo not drawn),n,n,2.1µM,n,n,n
CCN(Cc1ccccc1)C(c1cc2cc(C)cc(C)c2[nH]c1=O)c1nnnn1CCOC (stereo not drawn),n,u,n,-52,n,u
Cc1ccc(-c2csc(NC(=O)CN3CCOCC3)n2)cc1C,n,16.4µM,n,n,n,u
CC(=O)c1c(C)oc2ccc(NS(=O)(=O)c3ccc(C(C)C)cc3)cc12,x,5.8µM,x,x,x,5.8µM
CC(=O)Oc1c(C(=O)c2nnc(C)o2)c(=O)n(C)c2ccccc12,n,n,u,n,n,u

# Source: PubChem BioAssay (National Center for Advancing Translational Sciences (NCATS))
